# Test results published in ChEMBL document CHEMBL2218924, “A broad activity screen in support of a chemogenomic map for kinase signalling research and drug discovery” (Biochem J, 2013).
# Columns and labels:
# [1] = molecular target: T1, Serine/threonine-protein kinase TBK1 (Homo sapiens) (UniProt Q9UHD2); settings: at 10 µM
# T1 sequence (whole entry): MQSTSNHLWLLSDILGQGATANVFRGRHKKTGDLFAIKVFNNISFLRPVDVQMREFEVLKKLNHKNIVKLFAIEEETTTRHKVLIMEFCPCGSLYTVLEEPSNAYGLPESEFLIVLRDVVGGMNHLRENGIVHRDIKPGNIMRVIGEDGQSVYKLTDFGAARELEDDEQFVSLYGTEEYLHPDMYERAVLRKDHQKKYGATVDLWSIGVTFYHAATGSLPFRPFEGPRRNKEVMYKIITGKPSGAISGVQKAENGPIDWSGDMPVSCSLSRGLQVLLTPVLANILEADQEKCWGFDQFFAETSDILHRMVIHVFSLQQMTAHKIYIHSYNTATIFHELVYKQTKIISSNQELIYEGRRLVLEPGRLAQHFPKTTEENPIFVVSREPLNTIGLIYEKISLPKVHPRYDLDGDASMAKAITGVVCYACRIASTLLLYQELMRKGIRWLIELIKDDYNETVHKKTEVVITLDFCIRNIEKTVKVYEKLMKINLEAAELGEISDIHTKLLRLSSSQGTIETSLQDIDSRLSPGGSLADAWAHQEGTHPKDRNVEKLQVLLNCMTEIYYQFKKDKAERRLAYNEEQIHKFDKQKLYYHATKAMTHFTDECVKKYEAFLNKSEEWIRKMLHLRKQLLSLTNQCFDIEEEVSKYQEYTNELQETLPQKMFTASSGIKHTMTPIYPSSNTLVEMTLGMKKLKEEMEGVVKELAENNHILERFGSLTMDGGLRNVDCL
# [2] = molecular target: T2, TGF-beta receptor type-1 (Homo sapiens) (UniProt P36897); settings: at 1 µM
# T2 sequence (whole entry): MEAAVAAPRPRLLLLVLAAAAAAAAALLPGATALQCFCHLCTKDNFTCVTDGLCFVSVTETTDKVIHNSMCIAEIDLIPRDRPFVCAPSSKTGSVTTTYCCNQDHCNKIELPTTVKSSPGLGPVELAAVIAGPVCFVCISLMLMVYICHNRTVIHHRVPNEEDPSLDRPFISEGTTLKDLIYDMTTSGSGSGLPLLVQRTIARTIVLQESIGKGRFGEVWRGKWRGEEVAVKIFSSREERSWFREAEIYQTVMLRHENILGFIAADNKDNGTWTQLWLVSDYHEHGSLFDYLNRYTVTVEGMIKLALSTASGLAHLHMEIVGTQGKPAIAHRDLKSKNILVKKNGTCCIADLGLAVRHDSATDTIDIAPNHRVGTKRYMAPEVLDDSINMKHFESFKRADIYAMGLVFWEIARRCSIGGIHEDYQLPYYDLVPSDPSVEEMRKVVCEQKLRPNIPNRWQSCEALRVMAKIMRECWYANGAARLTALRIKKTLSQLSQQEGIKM
# [3] = molecular target: T2, TGF-beta receptor type-1 (Homo sapiens); settings: at 10 µM
# [4] = molecular target: Insulin-like growth factor 1 receptor (Homo sapiens) (UniProt P08069); settings: at 1 µM
# Insulin-like growth factor 1 receptor (Homo sapiens), sequence (P08069 31-736 limits assumed): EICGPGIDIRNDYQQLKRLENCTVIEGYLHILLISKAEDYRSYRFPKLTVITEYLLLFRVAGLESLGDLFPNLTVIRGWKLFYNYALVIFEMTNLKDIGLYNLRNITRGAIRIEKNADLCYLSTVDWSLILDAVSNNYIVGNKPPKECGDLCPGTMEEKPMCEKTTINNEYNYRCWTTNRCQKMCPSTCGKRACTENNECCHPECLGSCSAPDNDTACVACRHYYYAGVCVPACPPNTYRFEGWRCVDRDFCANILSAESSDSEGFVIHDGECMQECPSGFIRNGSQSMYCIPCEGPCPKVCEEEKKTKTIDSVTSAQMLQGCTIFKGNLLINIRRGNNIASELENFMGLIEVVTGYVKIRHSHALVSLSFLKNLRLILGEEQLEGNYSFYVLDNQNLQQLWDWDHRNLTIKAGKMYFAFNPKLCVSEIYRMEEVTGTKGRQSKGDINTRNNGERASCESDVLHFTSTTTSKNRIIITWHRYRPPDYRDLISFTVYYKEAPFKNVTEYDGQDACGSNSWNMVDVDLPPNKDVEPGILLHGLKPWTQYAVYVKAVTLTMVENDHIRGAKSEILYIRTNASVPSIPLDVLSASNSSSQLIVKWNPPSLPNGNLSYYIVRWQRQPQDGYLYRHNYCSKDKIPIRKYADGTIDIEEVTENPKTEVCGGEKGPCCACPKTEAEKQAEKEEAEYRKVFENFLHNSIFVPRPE
# Insulin-like growth factor 1 receptor (Homo sapiens), sequence (P08069 741-1367 limits assumed): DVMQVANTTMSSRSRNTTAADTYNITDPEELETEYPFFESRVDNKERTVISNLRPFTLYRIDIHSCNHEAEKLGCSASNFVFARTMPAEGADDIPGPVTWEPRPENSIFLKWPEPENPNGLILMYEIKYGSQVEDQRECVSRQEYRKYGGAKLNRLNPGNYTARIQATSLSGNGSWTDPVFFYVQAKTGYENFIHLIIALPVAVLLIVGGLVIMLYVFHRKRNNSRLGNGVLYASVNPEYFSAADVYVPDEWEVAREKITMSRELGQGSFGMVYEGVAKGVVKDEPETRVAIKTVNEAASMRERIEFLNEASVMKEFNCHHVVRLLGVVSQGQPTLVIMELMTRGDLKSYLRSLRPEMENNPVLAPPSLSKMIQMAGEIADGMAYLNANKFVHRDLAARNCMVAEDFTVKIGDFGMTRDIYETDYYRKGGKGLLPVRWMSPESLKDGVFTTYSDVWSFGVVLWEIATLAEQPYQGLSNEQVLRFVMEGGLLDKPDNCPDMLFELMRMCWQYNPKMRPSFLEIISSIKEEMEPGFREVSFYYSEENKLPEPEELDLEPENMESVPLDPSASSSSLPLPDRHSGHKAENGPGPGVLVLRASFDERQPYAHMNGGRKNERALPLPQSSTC
# [5] = molecular target: Insulin-like growth factor 1 receptor (Homo sapiens) (UniProt P08069); settings: at 10 µM
# [6] = molecular target: T3, Inhibitor of nuclear factor kappa-B kinase subunit alpha (Homo sapiens) (UniProt O15111); settings: at 1 µM
# T3 sequence (whole entry): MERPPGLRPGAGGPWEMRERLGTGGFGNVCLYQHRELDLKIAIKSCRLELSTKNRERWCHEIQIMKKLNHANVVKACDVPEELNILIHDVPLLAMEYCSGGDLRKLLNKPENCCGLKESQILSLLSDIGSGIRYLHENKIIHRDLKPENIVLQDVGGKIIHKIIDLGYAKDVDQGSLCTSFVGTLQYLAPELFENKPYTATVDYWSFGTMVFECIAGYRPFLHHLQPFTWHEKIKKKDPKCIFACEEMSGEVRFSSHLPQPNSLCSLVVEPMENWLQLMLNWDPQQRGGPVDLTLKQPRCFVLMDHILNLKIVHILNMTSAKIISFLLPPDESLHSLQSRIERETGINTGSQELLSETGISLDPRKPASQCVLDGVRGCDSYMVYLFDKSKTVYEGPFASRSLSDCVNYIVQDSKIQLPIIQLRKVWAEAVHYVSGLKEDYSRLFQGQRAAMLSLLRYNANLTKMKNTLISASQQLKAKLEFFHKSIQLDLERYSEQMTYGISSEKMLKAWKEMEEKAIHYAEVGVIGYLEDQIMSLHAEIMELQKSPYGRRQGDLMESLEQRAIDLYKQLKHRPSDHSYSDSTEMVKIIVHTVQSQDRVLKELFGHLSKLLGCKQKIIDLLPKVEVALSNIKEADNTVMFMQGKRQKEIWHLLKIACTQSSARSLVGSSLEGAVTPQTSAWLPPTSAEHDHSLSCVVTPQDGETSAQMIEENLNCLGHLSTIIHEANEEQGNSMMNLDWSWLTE
# [7] = molecular target: T3, Inhibitor of nuclear factor kappa-B kinase subunit alpha (Homo sapiens); settings: at 10 µM
# [8] = molecular target: T4, Inhibitor of nuclear factor kappa-B kinase subunit beta (Homo sapiens) (UniProt O14920); settings: at 1 µM
# T4 sequence (whole entry): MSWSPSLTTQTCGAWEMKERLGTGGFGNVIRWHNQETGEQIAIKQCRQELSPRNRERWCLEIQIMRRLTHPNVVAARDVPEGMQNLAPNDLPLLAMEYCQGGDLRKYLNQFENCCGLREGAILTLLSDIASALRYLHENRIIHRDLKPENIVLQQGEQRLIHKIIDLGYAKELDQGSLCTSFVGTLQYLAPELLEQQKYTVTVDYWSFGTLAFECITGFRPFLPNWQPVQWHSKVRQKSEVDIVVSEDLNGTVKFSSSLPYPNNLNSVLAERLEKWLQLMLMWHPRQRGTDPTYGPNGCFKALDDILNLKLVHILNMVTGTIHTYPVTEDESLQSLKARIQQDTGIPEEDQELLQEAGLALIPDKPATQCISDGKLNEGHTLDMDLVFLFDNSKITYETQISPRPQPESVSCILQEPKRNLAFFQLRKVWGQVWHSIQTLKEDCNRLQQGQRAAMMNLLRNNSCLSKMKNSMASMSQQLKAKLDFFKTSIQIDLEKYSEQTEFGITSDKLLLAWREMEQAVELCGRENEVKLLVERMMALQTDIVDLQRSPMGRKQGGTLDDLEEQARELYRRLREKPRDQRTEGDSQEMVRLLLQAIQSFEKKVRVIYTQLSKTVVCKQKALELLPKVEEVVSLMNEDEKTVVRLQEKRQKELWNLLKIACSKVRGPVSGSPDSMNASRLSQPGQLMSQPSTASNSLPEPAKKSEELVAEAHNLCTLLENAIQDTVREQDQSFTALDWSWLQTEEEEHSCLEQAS
# [9] = molecular target: T4, Inhibitor of nuclear factor kappa-B kinase subunit beta (Homo sapiens); settings: at 10 µM
# [10] = molecular target: Insulin receptor (Homo sapiens) (UniProt P06213); settings: at 1 µM
# Insulin receptor (Homo sapiens), sequence (P06213 28-758 limits assumed): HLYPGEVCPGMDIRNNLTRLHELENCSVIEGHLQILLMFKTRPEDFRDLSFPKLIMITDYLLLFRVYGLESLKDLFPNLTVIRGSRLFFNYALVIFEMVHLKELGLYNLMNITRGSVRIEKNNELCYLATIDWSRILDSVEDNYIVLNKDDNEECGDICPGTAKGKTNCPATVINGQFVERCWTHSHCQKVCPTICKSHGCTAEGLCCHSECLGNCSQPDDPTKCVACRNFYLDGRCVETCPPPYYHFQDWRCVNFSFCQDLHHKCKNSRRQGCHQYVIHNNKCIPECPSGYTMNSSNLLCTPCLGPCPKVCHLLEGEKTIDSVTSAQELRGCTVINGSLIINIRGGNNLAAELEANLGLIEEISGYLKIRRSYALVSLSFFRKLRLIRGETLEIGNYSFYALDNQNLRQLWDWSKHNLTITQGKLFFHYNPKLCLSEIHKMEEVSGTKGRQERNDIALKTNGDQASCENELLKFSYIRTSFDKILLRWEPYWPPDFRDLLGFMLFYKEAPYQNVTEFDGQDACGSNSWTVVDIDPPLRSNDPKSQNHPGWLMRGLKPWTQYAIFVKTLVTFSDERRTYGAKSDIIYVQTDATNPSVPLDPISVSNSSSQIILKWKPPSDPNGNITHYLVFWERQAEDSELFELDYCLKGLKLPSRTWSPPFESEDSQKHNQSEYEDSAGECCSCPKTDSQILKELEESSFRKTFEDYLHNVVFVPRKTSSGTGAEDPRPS
# Insulin receptor (Homo sapiens), sequence (P06213 763-1382 limits assumed): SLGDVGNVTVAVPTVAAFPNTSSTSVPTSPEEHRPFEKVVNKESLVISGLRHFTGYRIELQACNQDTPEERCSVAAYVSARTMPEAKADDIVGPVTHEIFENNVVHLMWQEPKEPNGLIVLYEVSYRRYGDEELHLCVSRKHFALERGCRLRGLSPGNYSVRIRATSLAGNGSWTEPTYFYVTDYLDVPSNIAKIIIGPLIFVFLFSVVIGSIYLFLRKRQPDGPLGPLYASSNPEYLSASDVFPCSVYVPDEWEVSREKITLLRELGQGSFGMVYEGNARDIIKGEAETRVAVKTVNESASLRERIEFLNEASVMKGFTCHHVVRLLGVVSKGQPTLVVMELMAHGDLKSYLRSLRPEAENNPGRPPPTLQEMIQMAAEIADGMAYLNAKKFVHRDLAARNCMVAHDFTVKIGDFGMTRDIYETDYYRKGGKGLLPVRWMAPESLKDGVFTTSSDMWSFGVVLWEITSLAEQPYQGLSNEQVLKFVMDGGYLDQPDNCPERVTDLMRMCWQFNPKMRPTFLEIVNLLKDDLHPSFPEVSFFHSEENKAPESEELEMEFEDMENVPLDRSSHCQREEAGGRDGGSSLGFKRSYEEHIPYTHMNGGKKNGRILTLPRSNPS
structure (smiles),measurement,setting,value
Ic1cccc(CSc2nnc(-c3ccncc3)o2)c1,residual activity,[1],6%
same,residual activity,[2],82%
same,residual activity,[3],79%
same,residual activity,[4],79%
same,residual activity,[5],95%
same,residual activity,[6],80%
same,residual activity,[7],72%
same,residual activity,[8],87%
same,residual activity,[9],79%
same,residual activity,[10],93%
